Results taken from PubChem BioAssay.
Active and inactive are the calls of the source.

Experiments:
[1] = optical density shifts of acrAB sulA E. coli – strain DRC41, OD650, 48 h, E. coli filamentation inducer project, primary screen (AID 1152); details: higher = more signal, called active from +8 up or from −8 down;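 also: E. coli MC1000 strain DRC41 lacking acrAB efflux pump and sulA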
[2] = probe aLefty1 binding on compound microarray – biochemical, small-molecule microarray, 635/667 nm fluorescence, primary screen (AID 1153); details: higher = more signal;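 also: score merges spot fluorescence with signal-to-noise ratio from the scanned slide images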
[3] = plasmodial surface anion channel blockers, osmotic lysis – cell-based, P. falciparum Indochina, OD700, 1 h, primary screen (AID 1154); details: P. falciparum Indochina infected RBC osmotic lysis, higher = more signal, called active from +8 up or from −8 down
[4] = plasmodial surface anion channel blockers, osmotic lysis – cell-based, P. falciparum Indochina, OD700, 2 h, primary screen (AID 1155);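 also: lysis reports solute entry through the parasite surface anion channel PSAC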; details: P. falciparum Indochina infected erythrocytes, higher = more signal, called active from +8 up or from −8 down
[5] = changes in parasitized red cell lysis, either direction – P. falciparum Indochina, OD700, 3 h, PSAC antagonist project, primary screen (AID 1156); details: P. falciparum-infected erythrocytes, osmotic lysis, higher = more signal, called active from +8 up or from −8 down
[6] = plasmodial surface anion channel blockers, osmotic lysis – cell-based, P. falciparum Indochina, OD700, 18 h, primary screen (AID 1157); details: P. falciparum Indochina infected erythrocytes, osmotic lysis OD700, 18 h; higher = more signal, called active from +8 up or from −8 down
[7] = S6 kinase pathway phospho-S6 level changes – cell-based, A549, cytoblot, luminescence, serum-stimulated, primary screen (AID 1158); details: 5 h, higher = more signal;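 also: serum-stimulated A549 lung adenocarcinoma cells; signal is phosphorylated S6 detected by cytoblot immunostaining with HRP secondary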
[8] = target: NADPH oxidase 2 (Homo sapiens) (UniProt P04839); test: compounds shifting NOX2 Amplex Red fluorescence – cell-based, HEK293-NOX2, PMA-stimulated, NOX inhibitor project, primary screen (AID 1159); details: 45 min, higher = more signal, called active from +8 up or from −8 down; also: test concentration not given here
Chain of NADPH oxidase 2 (Homo sapiens) (P04839 whole entry, looked up): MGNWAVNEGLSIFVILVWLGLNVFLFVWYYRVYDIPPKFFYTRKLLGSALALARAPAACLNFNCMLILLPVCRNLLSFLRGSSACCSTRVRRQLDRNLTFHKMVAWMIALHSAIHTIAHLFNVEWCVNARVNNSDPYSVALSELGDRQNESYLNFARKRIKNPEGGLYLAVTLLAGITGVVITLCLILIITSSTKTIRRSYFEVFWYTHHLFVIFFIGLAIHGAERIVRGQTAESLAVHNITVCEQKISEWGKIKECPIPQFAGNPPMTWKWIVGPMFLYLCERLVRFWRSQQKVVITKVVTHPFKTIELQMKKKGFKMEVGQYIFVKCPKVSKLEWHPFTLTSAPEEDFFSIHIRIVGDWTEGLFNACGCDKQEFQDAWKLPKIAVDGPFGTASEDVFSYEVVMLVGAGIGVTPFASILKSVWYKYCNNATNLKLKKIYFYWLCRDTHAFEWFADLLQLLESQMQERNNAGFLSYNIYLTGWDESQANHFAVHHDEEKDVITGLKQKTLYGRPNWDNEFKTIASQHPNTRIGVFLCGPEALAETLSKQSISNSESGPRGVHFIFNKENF

[9] = target: NADPH oxidase 4 (Homo sapiens) (UniProt Q9NPH5); test: compounds shifting NOX4 Amplex Red fluorescence – cell-based, HEK293-NOX4, tetracycline-induced, NOX inhibitor project, primary screen (AID 1160); details: HEK293-NOX4, Amplex Red H2O2 fluorescence, 45 min; higher = more signal, called active from +8 up or from −8 down
Chain of NADPH oxidase 4 (Homo sapiens) (Q9NPH5 whole entry, looked up): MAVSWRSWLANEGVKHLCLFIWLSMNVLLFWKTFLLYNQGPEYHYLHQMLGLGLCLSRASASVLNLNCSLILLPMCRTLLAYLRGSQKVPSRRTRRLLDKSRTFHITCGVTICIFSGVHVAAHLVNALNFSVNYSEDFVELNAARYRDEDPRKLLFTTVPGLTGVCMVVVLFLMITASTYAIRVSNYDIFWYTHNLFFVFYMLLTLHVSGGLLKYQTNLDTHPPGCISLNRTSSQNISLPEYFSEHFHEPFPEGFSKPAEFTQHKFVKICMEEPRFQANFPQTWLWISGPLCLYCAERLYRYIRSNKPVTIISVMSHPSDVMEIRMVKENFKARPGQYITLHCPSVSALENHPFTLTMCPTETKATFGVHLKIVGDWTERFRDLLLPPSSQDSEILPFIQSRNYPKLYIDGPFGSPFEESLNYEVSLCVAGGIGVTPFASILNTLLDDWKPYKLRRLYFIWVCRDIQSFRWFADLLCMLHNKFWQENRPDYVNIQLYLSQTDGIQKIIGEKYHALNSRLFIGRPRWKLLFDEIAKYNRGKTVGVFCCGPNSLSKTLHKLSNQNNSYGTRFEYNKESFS

[10] = target: NADPH oxidase 5 (Homo sapiens) (UniProt Q96PH1); test: compounds shifting NOX5 Amplex Red fluorescence – cell-based, HEK293-NOX5, NOX inhibitor project, primary screen (AID 1161); details: HEK293-NOX5, ionomycin, 45 min, higher = more signal
Chain of NADPH oxidase 5 (Homo sapiens) (Q96PH1 whole entry, looked up): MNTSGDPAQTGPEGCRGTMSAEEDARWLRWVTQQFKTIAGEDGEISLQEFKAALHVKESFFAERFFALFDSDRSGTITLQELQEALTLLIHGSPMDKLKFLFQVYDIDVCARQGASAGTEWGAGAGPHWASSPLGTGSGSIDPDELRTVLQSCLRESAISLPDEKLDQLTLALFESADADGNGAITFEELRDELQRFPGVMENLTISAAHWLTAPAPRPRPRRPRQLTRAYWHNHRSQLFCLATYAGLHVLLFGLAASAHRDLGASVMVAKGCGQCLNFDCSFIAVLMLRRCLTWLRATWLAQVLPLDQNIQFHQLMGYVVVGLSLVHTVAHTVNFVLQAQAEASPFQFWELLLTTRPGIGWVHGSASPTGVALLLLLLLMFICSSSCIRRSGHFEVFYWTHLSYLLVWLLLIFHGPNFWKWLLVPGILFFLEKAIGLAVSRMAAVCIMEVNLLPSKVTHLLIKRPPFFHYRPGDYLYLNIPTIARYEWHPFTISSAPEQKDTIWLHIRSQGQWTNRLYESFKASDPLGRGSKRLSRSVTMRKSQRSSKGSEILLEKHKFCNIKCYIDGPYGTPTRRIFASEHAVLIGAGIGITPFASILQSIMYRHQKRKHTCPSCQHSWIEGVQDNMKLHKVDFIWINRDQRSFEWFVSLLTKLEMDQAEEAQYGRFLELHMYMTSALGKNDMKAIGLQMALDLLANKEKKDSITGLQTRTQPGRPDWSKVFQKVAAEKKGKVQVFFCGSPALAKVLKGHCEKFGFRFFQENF

[11] = compound effects on lung adenocarcinoma cell viability – A549, calcein-AM fluorescence, 48 h, basal, profiling panel (AID 1162); details: higher = more signal; also: test concentration not given here
[12] = compound effects on differentiated 3T3-L1 adipocyte viability – cell-based, 3T3-L1 adipocytes, calcein-AM fluorescence, 48 h, basal, profiling panel (AID 1163); details: 3T3-L1 adipocytes viability, higher = more signal; also: test concentration not given here
[13] = compound effects on hepatocellular carcinoma cell viability – HepG2, calcein-AM fluorescence, 48 h, basal, profiling panel (AID 1164); details: higher = more signal; also: test concentration not given here
[14] = compound effects on multiple myeloma cell viability – MM1S, calcein-AM fluorescence, 48 h, basal, profiling panel (AID 1165); details: higher = more signal;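 also: viability of MM1S multiple myeloma cells under basal unstimulated conditions; test concentration not given here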
[15] = calcein-AM signal in unstimulated myeloma cells – cell-based, calcein-AM fluorescence, 48 h, PK04 Diversity Set, profiling panel (AID 1166); details: RPMI8226 myeloma viability, higher = more signal;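 also: cells grown under basal conditions without added stimulus; test concentration not given here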
[16] = JC-1 mitochondrial signal, unstimulated HepG2 cells – cell-based, JC-1 fluorescence, 24 h, 100 nL compound, profiling panel (AID 1167); details: HepG2 mitochondrial potential, higher = more signal; also: test concentration not given here
[17] = JC-1 mitochondrial signal, unstimulated adipocytes – cell-based, JC-1 fluorescence, 3T3-L1 adipocytes, 24 h, 100 nL compound, profiling panel (AID 1168); details: JC-1 mitochondrial fluorescence, higher = more signal, called active from +8 up or from −8 down; also: test concentration not given here
[18] = JC-1 mitochondrial signal, unstimulated myeloma cells – cell-based, JC-1 fluorescence, RPMI8226, 24 h, 100 nL compound, profiling panel (AID 1169); details: JC-1 mitochondrial potential fluorescence, higher = more signal; also: test concentration not given here
[19] = JC-1 mitochondrial signal, unstimulated MM1S myeloma – cell-based, JC-1 fluorescence, 24 h, 100 nL compound, profiling panel (AID 1170); details: MM1S mitochondrial potential, higher = more signal; also: test concentration not given here
[20] = resazurin metabolic signal in A549 cells – cell-based, resazurin fluorescence, 24 h, PK04 Diversity Set, profiling panel (AID 1171); details: A549 viability, higher = more signal, called active from +8 up or from −8 down; also: test concentration not given here

Structure (SMILES)	z-score [1]	composite z-score [2]	z-score [3]	z-score [4]	z-score [5]	z-score [6]	z-score [7]	z-score [8]	z-score [9]	z-score [10]	z-score [11]	z-score [12]	z-score [13]	z-score [14]	z-score [15]	z-score [16]	z-score [17]	z-score [18]	z-score [19]	z-score [20]
C=C/C=C/[C@@H]1C(=C)CN([C@@H](Cc2ccccc2)C(=O)OC)[C@H]1[C@@H](O)Cc1ccccc1	0.834 (inactive)	-0.0601	0.743 (inactive)	0.362 (inactive)	-0.41 (inactive)	0.109 (inactive)	0.294	0.0619 (inactive)	-0.199 (inactive)	0.568	0.192	-0.47	0.438	-3.04	-2.15	-0.28	0.147 (inactive)	-0.975	-2.24	0.663 (inactive)
CN(C)C(=O)[C@@]1(Cc2ccccc2N=[N+]=[N-])N=C(c2ccc(OCCCO)cc2)O[C@H]1c1ccccc1	-0.369 (inactive)	0.465	25.7 (active)	12.4 (active)	2.85 (inactive)	1.94 (inactive)	-0.482	-3.93 (inactive)	0.711 (inactive)	-2.45	-1.85	0.574	-0.954	-2.99	-3.67	0.517	0.0738 (inactive)	-1.25	-1.67	-2.2 (inactive)
C=CCNC(=O)[C@@H]1[C@H]2C(=O)O[C@H](c3ccccc3)[C@H](c3ccccc3)N2[C@H](c2ccc(OCCO)cc2)[C@@]12C(=O)N(C(=O)OCCOC)c1ccc(C#CCCO)cc12	3.11 (inactive)	0.503	4.81 (inactive)	0.343 (inactive)	-0.38 (inactive)	-1.47 (inactive)	2.25	1.3 (inactive)	0.821 (inactive)	-0.573	2.85	1.86	1.22	0.485	0.927	-0.435	1.27 (inactive)	-0.709	-1.07	-0.477 (inactive)
COC(=O)C(CC#Cc1ccc2c(c1)[C@]1(C(=O)N2)[C@H](c2ccc(OCCO)cc2)N2[C@H](c3ccccc3)[C@H](c3ccccc3)OC(=O)[C@H]2[C@@H]1C(=O)N1CCN(c2ncccn2)CC1)C(=O)OC	-0.34 (inactive)	0.53	4.2 (inactive)	1.62 (inactive)	0.257 (inactive)	0.539 (inactive)	-0.454	1.46 (inactive)	1.05 (inactive)	1.52	-0.824	-0.661	0.228	-0.966	-3.72	-1.01	0.525 (inactive)	-1	-1.55	0.352 (inactive)
O=C1C2C=CC(C(O)C=Cc3ccc([N+](=O)[O-])cc3)N(Nc3ccccc3)C2C(=O)N1c1ccccc1 (stereo not given)	-0.323 (inactive)	0.424	11 (active)	2.2 (inactive)	0.478 (inactive)	1.81 (inactive)	-0.914	-1.72 (inactive)	-2.96 (inactive)	-2.32	2.48	-0.123	1.28	0.0385	-0.0477	-0.0526	-1.19 (inactive)	-0.175	-0.951	-0.102 (inactive)
Cc1ccc([C@H]2C(C(=O)O)=C[C@@H](C(C)(C)C)N2S(=O)(=O)c2ccc(C)cc2)cc1	-1.18 (inactive)	0.141	0.212 (inactive)	0.934 (inactive)	-0.627 (inactive)	0.585 (inactive)	-0.213	0.96 (inactive)	-2.84 (inactive)	-0.357	-0.728	-0.85	-0.338	0.0315	-0.4	-0.892	-0.38 (inactive)	-0.0701	-1.19	-0.654 (inactive)
COc1ccc(C#Cc2ccc3c(c2)[C@]2(C(=O)N3)[C@H](C(=O)N3CCCCCCC3)[C@H]3C(=O)O[C@H](c4ccccc4)[C@H](c4ccccc4)N3[C@@H]2c2ccc(O)cc2)cc1	-0.821 (inactive)	2.04	0.445 (inactive)	0.391 (inactive)	-0.562 (inactive)	0.271 (inactive)	-0.0624	0.697 (inactive)	0.174 (inactive)	0.00156	-0.636	1.61	-0.984	0.171	-1.05	-1.2	1.34 (inactive)	-0.582	-0.191	0.601 (inactive)
CCC(CC)C(O)C1C=CC2C(=O)N(c3ccccc3)C(=O)C2N1Nc1ccc([N+](=O)[O-])cc1 (stereo not given)	-0.639 (inactive)	0.342	6.6 (inactive)	0.997 (inactive)	0.136 (inactive)	0.507 (inactive)	-0.469	-0.272 (inactive)	-0.44 (inactive)	-1.03	-0.878	-1.13	-0.172	0.486	-1.23	-2.25	-1.37 (inactive)	0.523	-1.6	-0.517 (inactive)
CCOC(=O)C1=CC[C@@H](c2ccccc2)N(S(=O)(=O)c2ccc(C)cc2)[C@H]1C=Cc1ccccc1	-1.11 (inactive)	0.436	1.92 (inactive)	1.12 (inactive)	-0.684 (inactive)	0.779 (inactive)	-0.577	0.549 (inactive)	-0.395 (inactive)	0.884	-0.959	-0.443	-0.599	-0.149	-1.44	2.91	-0.489 (inactive)	0.0754	-1.42	2.28 (inactive)
